# PubChem BioAssay (NCATS)
# Records with an inconclusive call do not appear. Entries that show only a call come without a potency. Activity calls are given as the source filed them. Unless noted, calls follow the shape of the dose curve; as a rule, active = well fitted curve in the direction sought with a large enough effect; inconclusive = small, poorly fitted or top-dose-only effect, or another doubt; inactive = no such curve, though single readings can be large; an effect the other way counts as inactive or inconclusive.
# What was measured:
# [1] = biological target: Calcium and integrin-binding protein 1 (Homo sapiens) (UniProt Q99828); assay: Primary qHTS for Identification of Calcium Integrin Binding Protein 1 (CIB1) Competitor (AID 1508620);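 also: GST tagged CIB1 binding a fluorescein labelled alphaIIb integrin peptide tracer; top concentration of the series differs between compounds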
# Calcium and integrin-binding protein 1 (Homo sapiens), sequence (Q99828 whole entry, looked up): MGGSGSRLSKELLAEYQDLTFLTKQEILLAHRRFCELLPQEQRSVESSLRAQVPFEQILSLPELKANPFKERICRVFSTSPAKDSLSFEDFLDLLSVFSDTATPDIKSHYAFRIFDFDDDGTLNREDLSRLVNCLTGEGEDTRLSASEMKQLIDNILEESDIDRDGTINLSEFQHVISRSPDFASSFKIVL
# Outline: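 Fluorescence polarization competition: CIB1-GST (1 uM final) preincubated with compound 15 min at room temperature, then FITC-labeled alphaIIb peptide (100 nM final) added for another 15 min. Polarization read at Ex 480/Em 540.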
# [2] = Primary qHTS for small molecule stabilizers of the endoplasmic reticulum resident proteome: Secreted ER Calcium Modulated Protein (SERCaMP) assay (AID 1508630); also: potency is read from the fitted curve at half-maximal effect
# Outline: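 GLuc-SERCaMP-expressing SH-SY5Y cells, pretreated 16 h with compound, are challenged with thapsigargin to empty ER calcium stores; after 4 h, coelenterazine is added directly to the medium and luminescence is imaged.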
# [3] = A High-Content qHTS Against Drug Library for the Identification of Small Molecules that Inhibit DYT1 Early Onset Primary Dystonia-Associated Cell Pathology (AID 1645839; calls by dose curve; also: series mostly up to about 46 µM)
# Outline: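 Readout: %pathology, the punctate EGFP-TorsinA distribution from imaging, as the primary channel and cell count as the toxicity counterscreen. HEK293 Flp-In cells expressing delE TorsinA were induced with tetracycline and treated with compound for 48 h.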
# [4] = Primary qHTS for inhibitors of La Crosse Virus (LACV) - induced cell death in SH-SY5Y cells (AID 1508616);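 also: top concentration of the series differs between compounds; higher means more rescue of cells from virus-induced death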
# Outline: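 Readout was luminescence from ATPLite 1step added after a 6-day LACV infection (0.01 MOI) of SH-SY5Y cells that had received pin-transferred compound 24 hr after seeding.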
# [5] = Confirmatory qHTS for small molecule stabilizers of the endoplasmic reticulum resident proteome: Secreted ER Calcium Modulated Protein (SERCaMP) assay (AID 1508628); also: nearly all actives have a fitted effect of over 40% in size; also: potency is read from the fitted curve at half-maximal effect
# Outline: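 We seeded SH-SY5Y-GLuc-SERCaMP cells, added compounds (three concentrations in the primary run, eleven up to 76.6 uM in confirmation), incubated 16 h, depleted ER calcium with thapsigargin, and read luciferase 4 h later.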
# [6] = Cell Viability qHTS for small molecule stabilizers of the endoplasmic reticulum resident proteome (AID 1508629); settings: cell viability counter-screen, 100 nM thapsigargin for final 4 h;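 also: potency is read from the fitted curve at half-maximal effect; compound exposure about 46 h in total before the viability read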
# [7] = biological target: Calcium and integrin-binding protein 1 (Homo sapiens) (UniProt Q99828); assay: Confirmatory qHTS for Identification of Calcium Integrin Binding Protein 1 (CIB1) Competitor (AID 1508617); also: nearly all actives have a fitted effect of over 65% in size
# Outline: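 Confirmatory qHTS measures displacement of a FITC-alphaIIb peptide (100 nM) from CIB1-GST (1 uM) by fluorescence polarization. Calcium-containing HEPES buffer, pH 7.4; two 15 min room-temperature incubations.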
# [8] = Counterscreen qHTS for small molecule stabilizers of the endoplasmic reticulum resident proteome: GLuc-NoTag assay (AID 1508627);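 also: SH-SY5Y cells given compound then 100 nM thapsigargin to empty ER calcium; series mostly up to about 76 µM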
# Outline: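 SH-SY5Y cells stably expressing constitutively secreted GLuc (no SERCaMP tag) were pre-incubated 5 h, treated with compound for 19 h, then 100 nM thapsigargin for 4 h at 37C; medium GLuc read by coelenterazine luminescence.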
structure (smiles),measurement,setting,value
CC(=O)O[C@H]1CC[C@@]2(C)C(=CC[C@@H]3[C@@H]2CC[C@]2(C)C(C(C)=O)=CC[C@@H]32)C1,Potency,[1],inactive
same,Potency,[2],inactive
same,Potency,[3],inactive
CCCOc1ccc2c(c1)CC[C@@H]1[C@@H]2CC[C@]2(C)C(OC)CC[C@@H]12 (stereo not given in full),Potency,[1],inactive
same,Potency,[3],inactive
CCN1C(=O)c2ccccc2C1Nc1ccc(OCCN2CCCCC2)cc1 (stereo not given),outcome,[4],inactive
same,Potency,[3],inactive
CC(=O)Nc1ccn(C2COC(COC(=O)c3ccccc3)O2)c(=O)n1 (stereo not given),Potency,[3],inactive
CC(C)NCCCC1(C(N)=O)c2ccccc2-c2ccccc21,outcome,[4],inactive
same,Potency,[3],inactive
CNC(=O)c1c(I)c(NC(C)=O)c(I)c(C(=O)O)c1I,outcome,[4],inactive
same,Potency,[3],inactive
O=c1[nH]sc2cc(Cl)ccc12,Potency,[2],inactive
same,Potency,[3],inactive
Oc1ccc(CCNCCCCCCNCCc2ccccc2)cc1O,Potency,[1],inactive
CC(=O)N[C@@H](CCC(N)=O)C(=O)O,outcome,[4],inactive
same,Potency,[3],inactive
CN1CCCN(C(c2ccccc2)c2ccc(Cl)cc2)CC1 (stereo not given),Potency,[1],inactive
same,Potency,[5],inactive
same,Potency,[6],25.1 µM (active)
O=[N+]([O-])c1ccc(O)c2ncccc12,Potency,[7],inactive
same,Potency,[6],7.94 µM (active)
same,Potency,[2],1 µM (active)
CCCCOCCOC(=O)c1cccnc1,Potency,[1],inactive
same,Potency,[3],inactive
CN1CCC(N(Cc2cccs2)c2ccccc2)CC1,Potency,[7],inactive
same,Potency,[8],inactive
same,Potency,[5],31.6 µM (active)
CO[C@@H]1[C@@H](OC)[C@H](C)[C@@](O)(CC(=O)O)O[C@H]1[C@H](C)[C@H]1O[C@@]2(CC[C@@](C)([C@H]3CC[C@@](C)([C@@H]4O[C@@H]([C@H]5O[C@](C)(O)[C@H](C)C[C@@H]5C)C[C@@H]4OC4C[C@H](OC)[C@@H](OC)[C@H](C)O4)O3)O2)C[C@H](O)[C@H]1C (stereo not given in full),Potency,[1],inactive
same,Potency,[2],inactive
